Results filed as inconclusive are left out. Calls of active or inactive are those of the source. Unless noted, calls come from the whole dose curve; as a rule, active = well fitted curve in the direction sought with a large enough effect; inconclusive = small, poorly fitted or top-dose-only effect, or another doubt; inactive = no such curve, though single readings can be large; an effect the other way counts as inactive or inconclusive.

A short description of assay [1]: Cell Viability - BJ (AID 421; calls by dose curve;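 note: potency is the fitted concentration of half-maximal effect; cells exposed to compound for 40 hours at 37 °C before readout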). As to conditions: BJ fibroblast viability, qHTS. In a few lines: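 Normal human BJ foreskin fibroblasts, 1500/well in complete medium, treated 40 hr at 37 °C. Cellular ATP by CellTiter-Glo luminescence; normalized to DMSO and 100 uM tamoxifen, AC50 from Hill fit.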
A general note: qHTS replaces the single test concentration by a dilution series.

A short description of assay [2]: Cell Viability - HepG2 (AID 433; calls by dose curve;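 note: potency is the fitted concentration of half-maximal effect; cells exposed to compound for 40 hours; potency for ATP loss meaning cytotoxicity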). As to conditions: qHTS. The essentials: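 Cytotoxicity read as ATP loss (CellTiter-Glo luminescence) after 40 hr compound exposure of HepG2, 1500 cells/well, 37 °C. AC50 by Hill equation; 0% set by DMSO, 100% inhibition by 100 uM tamoxifen.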
A short description of assay [3]: Cell Viability - Mesenchymal (AID 546).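 Note: cells exposed to compound for 40 hours before reading.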 The conditions noted are these: mesenchymal cells viability, qHTS; activity change, negative = cytotoxicity: at 91.7 µM (top of the series). In a few lines: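 Normal human renal glomerulus-derived kidney mesenchymal cells, 1000 per well in complete medium, were treated with compounds for 40 hr at 37 °C. Viability was read as intracellular ATP by CellTiter-Glo luminescence; AC50 values came from Hill-equation fits of qHTS concentration-response data.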

Assay [4] in a line: Cellular Toxicity (caspase-3) Jurkat (AID 655).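 Note: cells exposed to compound for 16 h at 37 °C before reading.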 The conditions noted are these: Jurkat caspase-3 activation, luminescence; caspase-3 activation: at 92.2 µM (top of the series), DMSO = 0%, tamoxifen = 100%. The essentials:
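Luminescent Caspase-Glo 3/7 read-out (20 min, room temperature) after 16 h compound treatment at 37 C of 5000 Jurkat cells per well. AC50 derived by Hill-equation fitting, scaled between DMSO basal and 100 uM tamoxifen stimulation.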

Assay [5] can be described thus: Cell Viability - LYMP2-003 (AID 965).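 For activity change, negative = cytotoxicity: 0% = DMSO only and full effect = 92 µM tetraoctylammonium bromide.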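 Note: cells exposed to compounds for 24 h before reading; nearly all actives have a fitted effect of over 50% in size.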 Note: potency is the fitted concentration of half-maximal effect. The conditions noted are these: LYMP2-003 lymphoblastoid cell viability; series mostly up to 92.2 µM. The essentials:
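CellTiter-Glo luminescence quantified ATP loss after 24 h compound treatment of LYMP2-003 lymphoblastoid cells at 37 C. Titration series were fitted with the standard Hill equation to give AC50.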

Assay [6] in a line: Cell Viability - LYMP2-011 (AID 969).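 Note: cells exposed to compound for 24 hours; nearly all actives have a fitted effect of over 60% in size.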 Note: potency is the fitted concentration of half-maximal effect. The conditions noted are these: LYMP2-011 lymphoblastoid cells viability; series mostly up to 92.2 µM. In a few lines:
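2500 cells/well, 5 hr 37 C; compound added, 24 hr 37 C; CellTiter-Glo 30 min RT; luminescence. qHTS concentration-response, Hill-equation AC50. Tetraoctylammonium bromide positive control.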

A short description of assay [7]: Cell Viability - LYMP2-021 (AID 974). For activity change, negative = cytotoxicity: % is set by controls: 0 for no effect and ±100 for the full control effect.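 Note: compound exposure lasts 24 hours at 37 °C; nearly all actives have a fitted effect of over 55% in size.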 Note: potency is the fitted concentration of half-maximal effect. The conditions noted are these: LYMP2-021 lymphoblastoid cells viability; series mostly up to 92.2 µM. In a few lines: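 Plate 2500 lymphoblastoid cells per well and incubate 5 hr at 37 C. Add compounds over a concentration range and incubate 24 hr at 37 C. Add CellTiter-Glo, wait 30 min at room temperature, read luminescence.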

Assay [8] is described as follows: Cell Viability - LYMP2-023 (AID 975).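 For activity change, negative = cytotoxicity: cellular ATP measured by luciferase luminescence as viability proxy; plate controls were DMSO only for no effect and 92 µM tetraoctylammonium bromide control for full effect.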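 Note: cells exposed to compound for 24 hours at 37 °C; nearly all actives have a fitted effect of over 55% in size.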 Note: potency is the fitted concentration of half-maximal effect. As to conditions: LYMP2-023 lymphoblastoid cell viability; series mostly up to 92.2 µM. In a few lines: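 2500 cells/well, 5 hr 37 C; cpd 24 hr 37 C; CellTiter-Glo, 30 min RT; luminescence. qHTS conc-response, Hill fit -> AC50. Pos ctrl tetraoctylammonium bromide.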
The nature of assay [9]: Cell Viability - LYMP2-025 (AID 976).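 For activity change, negative = cytotoxicity: plate controls were DMSO only for no effect and tetraoctylammonium bromide control for full effect.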 Note: potency is the fitted concentration of half-maximal effect. The conditions noted are these: LYMP2-025 lymphoblastoid cell viability; series mostly up to 92.2 µM. The essentials: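 Seed 2500 LYMP2-025 cells/well; 5 hr at 37 C; add compound; 24 hr at 37 C; add CellTiter-Glo; 30 min RT; read luminescence. AC50 from Hill-modelled concentration-response.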
A short description of assay [10]: Cell Viability - LYMP2-002 (AID 977). Note: potency is the fitted concentration of half-maximal effect. The conditions noted are these: LYMP2-002 lymphoblastoid cell viability, qHTS; series mostly up to 92.2 µM. The essentials: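 Luminescent ATP readout (CellTiter-Glo, 30 min room temperature) after 24 h compound exposure at 37 C of a human lymphoblastoid line, 2500 cells/well. AC50 values derived by standard Hill fitting of qHTS concentration-response data.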

Assay [11] is described as follows: Cell Viability - LYMP2-008 (AID 980). For activity change, negative = cytotoxicity: % is set by controls: 0 for no effect and ±100 for the full control effect. Note: nearly all actives have a fitted effect of over 60% in size. Note: potency is the fitted concentration of half-maximal effect. The conditions noted are these: LYMP2-008 lymphoblastoid cell viability, qHTS; series mostly up to 92.2 µM. In a few lines:
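qHTS, human lymphoblastoid line, 2500 cells/well; 5 hr preincubation, 24 hr compound, 37 C. CellTiter-Glo ATP luminescence. AC50 via Hill equation. Tetraoctylammonium bromide positive control.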

The nature of assay [12]: Cell Viability - LYMP2-014 (AID 983).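 For activity change, negative = cytotoxicity: plate controls were DMSO only for no effect and 92 µM tetraoctylammonium bromide for full effect.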 Note: nearly all actives have a fitted effect of over 50% in size. Note: potency is the fitted concentration of half-maximal effect. As to conditions: LYMP2-014 lymphoblastoid cells, viability qHTS; series mostly up to 92.2 µM. In a few lines:
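Luminescent ATP signal (CellTiter-Glo, 30 min at room temperature) serves as the viability read-out after 24 hr compound exposure at 37 C. Cells were seeded at 2500 per well and settled 5 hr beforehand.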

Assay [13] is described as follows: Cell Viability - LYMP2-016 (AID 984). For activity change, negative = cytotoxicity: % is set by controls: 0 for no effect and ±100 for the full control effect.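 Note: cells exposed to compound for 24 hours at 37 °C; nearly all actives have a fitted effect of over 55% in size.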 Note: potency is the fitted concentration of half-maximal effect. As to conditions: LYMP2-016 lymphoblastoid cell viability, qHTS; series mostly up to 92.2 µM. In a few lines: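 Cytotoxicity was scored by luminescent ATP content (CellTiter-Glo) after 24 h compound exposure at 37 C of a human lymphoblastoid line at 2500 cells/well. Concentration-response data were fitted to the Hill equation for AC50.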

A short description of assay [14]: Cell Viability - LYMP2-018 (AID 985).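 For activity change, negative = cytotoxicity: plate controls were DMSO only for no effect and tetraoctylammonium bromide at 92 µM for full effect.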 Note: nearly all actives have a fitted effect of over 50% in size. Note: potency is the fitted concentration of half-maximal effect. The conditions noted are these: LYMP2-018 lymphoblastoid cells, viability (qHTS); series mostly up to 92.2 µM. In a few lines: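 Luminescent ATP signal (CellTiter-Glo, read after 30 min at room temperature) reports viable cells after 24 hr compound treatment at 37 C. Concentration-response data were fitted to the standard Hill equation for AC50.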

Assay [15] in a line: Cell Viability - LYMP2-022 (AID 987). Note: nearly all actives have a fitted effect of over 55% in size. Note: potency is the fitted concentration of half-maximal effect. The conditions noted are these: LYMP2-022 lymphoblastoid cell viability; series mostly up to 92.2 µM. In a few lines:
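qHTS: human lymphoblastoid cells 2500/well; 5 hr 37 C; cpd added; 24 hr 37 C; CellTiter-Glo, 30 min RT; luminescence. AC50 via Hill fit; tetraoctylammonium bromide positive ctrl.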

Assay [16] in a line: Cell Viability - LYMP2-024 (AID 988).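 For activity change, negative = cytotoxicity: plate controls were DMSO only for no effect and 92 µM tetraoctylammonium bromide for full effect.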 Note: nearly all actives have a fitted effect of over 60% in size. Note: potency is the fitted concentration of half-maximal effect. The conditions noted are these: LYMP2-024 lymphoblastoid cell viability; series mostly up to 92.2 µM. The essentials:
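Steps: seed 2500 cells/well, 5 hr 37 C; add compound, 24 hr 37 C; add CellTiter-Glo, 30 min room temperature; read luminescence. AC50 derived by Hill modelling of concentration-dependent ATP loss.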

Assay [17] is described as follows: Cell Viability - LYMP2-026 (AID 989). Note: nearly all actives have a fitted effect of over 50% in size. Note: potency is the fitted concentration of half-maximal effect. The conditions noted are these: LYMP2-026 lymphoblastoid cell viability, qHTS; series mostly up to 92.2 µM. The essentials:
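Luminescent ATP signal (CellTiter-Glo, 30 min room temperature) measures viable lymphoblastoid cells after 24 hr compound treatment at 37 C. Decreased ATP reflects acute toxicity; AC50 values come from Hill-equation modeling.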

A short description of assay [18]: qHTS assay for environmental chemicals that activate the Aryl hydrocarbon Receptor (AhR) signaling pathway (AID 651777). Note: % of control where 0% means no effect; nearly all actives have a fitted effect of over 15% in size. As to conditions: 1A2-DRE human hepatoma cells, luciferase, 24 h; activation: stronger effect = higher value. In a few lines: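 Stable CYP1A2 promoter/DRE-luciferase human hepatoma line treated 24 hr; One-Glo luminescence, 30 min RT.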
Assay [19] is described as follows: qHTS assay for small molecule antagonists of retinoid X receptor alpha signaling (AID 588546; active = well fitted inhibition curve with a large enough effect in the signal ratio, with a control signal flat, not every such curve was filed as active; the % refers to the signal ratio;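 note: cells stimulated with 9-cis-retinoic acid as agonist; % is set by controls: 0 for no effect and ±100 for the full control effect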). The conditions noted are these: HEK293T RXRa-UAS-bla, beta-lactamase ratio, antagonist mode; measured here: W530 green channel, cytotoxicity proxy. In a few lines:
(§1)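 Beta-lactamase reporter inhibition, read as CCF4 fluorescence ratio (ex 405, em 460/530 nm) after 2 h at RT. HEK293T UAS-bla cells, 2500/well, were stimulated with 9-cis-RA at 500 or 100 nM final alongside test compound for 18 h at 37 C.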

In assay [20] the target is Retinoic acid receptor RXR-alpha (Homo sapiens) (UniProt P19793). The description is as above. The conditions noted are these: HEK293T RXRa-UAS-bla, beta-lactamase ratio, antagonist mode. The essentials:
as §1

Sequence of Retinoic acid receptor RXR-alpha (Homo sapiens) (P19793 whole entry, looked up): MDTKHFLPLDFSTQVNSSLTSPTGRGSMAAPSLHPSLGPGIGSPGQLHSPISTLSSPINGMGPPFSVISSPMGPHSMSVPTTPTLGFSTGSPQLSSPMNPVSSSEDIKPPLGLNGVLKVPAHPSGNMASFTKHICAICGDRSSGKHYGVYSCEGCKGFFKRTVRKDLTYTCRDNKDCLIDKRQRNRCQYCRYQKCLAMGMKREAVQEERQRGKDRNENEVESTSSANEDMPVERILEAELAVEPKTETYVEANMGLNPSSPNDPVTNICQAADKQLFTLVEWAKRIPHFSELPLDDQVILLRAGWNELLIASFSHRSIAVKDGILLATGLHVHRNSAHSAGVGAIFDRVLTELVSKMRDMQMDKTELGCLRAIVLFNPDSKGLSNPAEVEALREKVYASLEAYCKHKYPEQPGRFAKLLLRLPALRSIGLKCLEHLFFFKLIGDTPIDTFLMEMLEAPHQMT

Turning to `Brc1cc(Br)c(Oc2cc(Br)c(Br)cc2Br)cc1Br`, the Potency in assay [1] and in assay [2] was > 92 µM (inactive) each time. Moreover, the Potency entry in [3], in assay [4], in assay [5], in [6], in assay [7] and in assay [8] was “inactive” each time. For the same compound, the Potency entry in assay [9], in assay [10], in assay [11], in [12], in assay [13] and in [14] was “inactive” throughout. In addition, the Potency entry in assay [15], in [16] and in assay [17] was “inactive” in each case. Besides, the activation in [18] is -1.17% (inactive).

For the compound `S=C(NC1CCCCC1)NC1CCCCC1`, the Potency entry in [3], in assay [4], in assay [5], in [6], in assay [7] and in [8] was “inactive” each time. Further, the Potency result in assay [9], in assay [10], in assay [11], in [12], in assay [13] and in assay [14] was “inactive” throughout. Also, the Potency result in assay [15], in assay [16] and in assay [17] was “inactive” throughout. Moreover, the max response in assay [19] was -2.99%; in assay [20], -14.3% (inactive). The activation in [18] was 5.57% (inactive).

On to `CC/C=C/C/C=C/C/C=C/CCCCCCCC(=O)OCC`, for which the Potency in [1] was > 92 µM (inactive); in assay [2], > 92 µM (inactive); in [5], 31.6 µM (active); in [7] it was 50.1 µM (active); in assay [8] it was 39.8 µM (active); in assay [11], 50.1 µM (active). For the same compound, the Potency in assay [12] is 50.1 µM (active); in assay [13], 39.8 µM (active); in [14] it was 31.6 µM (active); in assay [15], 25.1 µM (active); in [16], 25.1 µM (active); in assay [17] it was 50.1 µM (active). Also, the Potency entry in assay [3] and in [4] was “inactive” throughout. Moreover, the activation in assay [18] is 0.56% (inactive).

With `Oc1cc2c(cc1O)[C@H]1c3ccc(O)c(O)c3OC[C@@]1(O)C2`, in [4], the Potency entry was “inactive”. The Potency was 31.6 µM (active) in assay [5]; 39.8 µM (active) in assay [6]; 31.6 µM (active) in assay [7]; 50.1 µM (active) in assay [8]; 50.1 µM (active) in assay [9]; 39.8 µM (active) in assay [10]. Besides, the Potency in [11] was 39.8 µM (active); in assay [12], 39.8 µM (active); in assay [13] it was 39.8 µM (active); in assay [14], 31.6 µM (active); in assay [15] it was 31.6 µM (active); in assay [16] it was 25.1 µM (active). The Potency in assay [17] was 39.8 µM (active). For the same compound, the max response in assay [19] was -1.27%; in [20], -15.2% (inactive). Moreover, the activation in [18] was -1.85% (inactive).

The values above are taken from PubChem BioAssay (NCATS).
